High-throughput results from PubChem.
Shown are actives, neighbours in structure and some others; about 19% of the full set was active somewhere.
TDP1 cell CPT: growth inhibition of DT40 Tdp1-/-;hTDP1 cells with camptothecin (screen for TDP1 inhibitors); chicken DT40 Tdp1-/-;hTDP1 cells + 20 nM CPT, ATP luminescence, 48 h; Potency, µM (top dose mostly 46.2 µM), without a hit: top-dose activity change, negative = growth inhibition, usual class: inhibitors; 420,000 compounds, 12% hits; also: potency is read from the fitted curve at half-maximal effect; % is scaled to controls: 0 for no effect and ±100 for the full control effect; nearly all actives have a fitted effect of over 55% in size
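Chicken DT40 Tdp1-/- cells complemented with human TDP1, 400 cells/well, exposed to compounds plus 20 nM camptothecin for at least 48 h at 37 C; viability read as ATP content by CellTiter-Glo luminescence.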
TDP1 cell noCPT: qHTS for Inhibitors of human tyrosyl-DNA phosphodiesterase 1 (TDP1): qHTS in cells in absence of CPT; DT40 Tdp1-/- hTDP1 cells, no CPT, ATP luminescence, 48 h; Potency, µM (series often up to 46.2 µM), for inactives: at the highest dose activity change, negative = growth inhibition, actives largely listed as inhibitors; 420,000 compounds, 15% hits; AID 686978, 2013; also: potency is read from the fitted curve at half-maximal effect; % is scaled to controls: 0 for no effect and ±100 for the full control effect; nearly all actives have a fitted effect of over 55% in size
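Readout: luminescence from CellTiter-Glo after 30 min in the dark at RT. Cells: DT40 Tdp1-/- with stable hTDP1, 400/well. Exposure: compounds alone, ≥48 hr, 37 °C.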
IL1B secr inh: blocks inflammasome-driven IL-1 beta release; THP-1 LPS/ATP IL-1B secretion, AlphaLISA, 16 h; active compounds read low; activity change, % at 57.5 µM; 360,000 compounds, 4.7% hits; AID 743279; in the data active = activity change below about -50%; inconclusive = mostly about -30% to -49%; also: % is scaled to controls: 0 for no effect and ±100 for the full control effect
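THP-1 cells pretreated 1 hr with compounds (up to 57.5 uM final), then stimulated with LPS (250 ng/mL final) plus ATP (1.25 mM final); secreted IL-1B measured by AlphaLISA after 16 hr, decreased signal indicating inhibition.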
TGFb SMAD3 inh: blocks TGF-b signaling. HepG2 CAGA-GFP TGF-b/SMAD3 reporter, GFP fluorescence, 18 h; TGF-beta stimulated, 500 pg/mL final. Potency, µM (titrated, usually from 46.1 µM), without a hit: at the top dose activity, negative = inhibition, usual class: inhibitors. 410,000 compounds, 1.2% hits; also: potency is read from the fitted curve at half-maximal effect; % is scaled to controls: 0 for no effect and ±100 for the full control effect; nearly all actives have a fitted effect of over 65% in size
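Cell-based qHTS in HEPG2 carrying a CAGA-GFP Smad reporter; compounds added before 500 pg/mL final TGF-beta, 18 h incubation at 37 degrees C, GFP fluorescence quantified per cell by imaging cytometry.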
HepG2 tox: kills HepG2 cells in TGF-b inhibitor counter-screen | HepG2 CAGA-GFP viability, ATP luminescence, 18 h | Potency, µM (top dose mostly 46.1 µM), for inactives: at the top dose activity change, negative = cytotoxicity, actives largely listed as cytotoxic | 410,000 compounds, 0.76% hits | AID 588856; also: potency is read from the fitted curve at half-maximal effect
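HepG2 CAGA-GFP cells (1000/well, DMEM with 1% FBS) received compound, then TGF-beta at 500 pg/mL final, and were incubated 18 hours at 37 degrees C. Viability was read by CellTiter-Glo luminescence. Media-only wells were set as complete cell-killing and DMSO as no toxicity.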
TDP1 inh: blocks human tyrosyl-DNA phosphodiesterase 1. Potency, µM (titrated, usually from 130 µM), without a hit: at the top dose activity change, negative = inhibition, most hits filed as inhibitors. AID 485290. 350,000 compounds, 0.28% hits. recombinant TDP1, AlphaScreen DNA substrate cleavage; also: potency is read from the fitted curve at half-maximal effect; % is scaled to controls: 0 for no effect and ±100 for the full control effect; nearly all actives have a fitted effect of over 40% in size
Target sequence (Q9NUW8 whole entry, looked up): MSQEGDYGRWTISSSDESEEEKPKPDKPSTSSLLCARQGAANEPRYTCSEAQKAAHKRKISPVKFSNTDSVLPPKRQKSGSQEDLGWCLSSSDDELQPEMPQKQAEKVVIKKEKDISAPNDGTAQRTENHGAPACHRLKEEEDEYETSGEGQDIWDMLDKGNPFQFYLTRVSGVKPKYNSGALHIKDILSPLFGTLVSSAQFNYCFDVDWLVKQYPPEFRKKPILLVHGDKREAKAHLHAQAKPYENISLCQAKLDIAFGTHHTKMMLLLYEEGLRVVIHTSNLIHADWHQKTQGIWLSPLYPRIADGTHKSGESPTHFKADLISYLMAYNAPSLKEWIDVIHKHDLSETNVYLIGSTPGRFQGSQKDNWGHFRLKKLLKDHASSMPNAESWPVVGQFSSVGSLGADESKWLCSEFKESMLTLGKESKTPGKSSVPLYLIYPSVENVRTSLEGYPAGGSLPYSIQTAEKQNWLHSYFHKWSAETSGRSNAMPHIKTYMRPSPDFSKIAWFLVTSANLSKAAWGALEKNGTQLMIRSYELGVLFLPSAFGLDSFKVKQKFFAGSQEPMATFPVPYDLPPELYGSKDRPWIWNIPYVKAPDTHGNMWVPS
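Enzyme-compound mixtures sat 15 min at room temperature, followed by a 5 min reaction with 15 nM final substrate and 10 min with AlphaScreen beads. Recombinant human Tdp1 was used at 1 nM final.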
Starred values were filed as active, the others as inactive; ? = inconclusive; nt = no result shown; [ ] = another dose, or the depositor's remark. Unless noted, calls follow the shape of the dose curve; as a rule, active = well fitted curve in the direction sought with a large enough effect; inconclusive = small, poorly fitted or top-dose-only effect, or another doubt; inactive = no such curve, though single readings can be large; an effect the other way counts as inactive or inconclusive.

SMILES	TDP1 cell CPT	TDP1 cell noCPT	IL1B secr inh	TGFb SMAD3 inh	HepG2 tox	TDP1 inh
COC(=O)C1=C(C)OC(N)=C(C#N)C1c1ccccc1F (stereo unspecified)	-22.4%	-9.3%	-14.9	-3.2%	-0.9%	5.1%
Cc1ccc(-n2c(CCC(=O)O)ccc2-c2cccs2)cc1Cl	-27.4%	-21.8%	nt	-13.8%	8.6%	nt
COc1cccc(C(=O)Nc2ccc(N3CCN(C(=O)c4cccs4)CC3)cc2)c1	2.31µM*	4.61µM*	-87.1*	?	-19.1%	nt
Cc1ccc(C(=O)CC(c2cccs2)S(=O)(=O)c2ccc(C)cc2)cc1 (stereo unspecified)	?	14.6µM*	-7.7	?	-0.5%	5.7%
CC(O)(c1cccc(F)c1)c1nc(-c2cncnc2)cs1 (stereo unspecified)	?	-23.6%	68.2	-14.8%	7.2%	nt
Cc1cccc(Cn2c(SCc3ccc(C(=O)NCc4ccccc4F)cc3)nc3ccncc32)c1	?	23.1µM*	nt	?	-29.4%	2.0%
CCOC(=O)C1CCCN(C(=O)c2cnn(-c3ncc4c(n3)-c3ccccc3CC4)c2C)C1 (stereo unspecified)	2.3%[9.04 µM]	-6.0%	nt	nt	nt	nt
CCC(O)CNC(=O)c1cnn(-c2ncc3c(n2)-c2ccccc2CCC3)c1C1CC1 (stereo unspecified)	-1.3%	?	nt	nt	nt	nt
O=C(NNC(=O)c1cc(-c2ccccc2)nn1-c1ccccc1)c1ccccc1	-11.1%	?	-97.2*	-23.8%	-4.3%	0.0%
Cc1cccc(N2CCN(C(=O)c3cccc(N4C(=O)C5C6C=CC(C6)C5C4=O)c3)CC2C)c1 (stereo unspecified)	13µM*	20.6µM*	11.4	-15.4%	-10.3%	5.1%
CCc1ccc(CNC(=O)C2CCN(c3nc4ccccc4nc3C(F)(F)F)CC2)cc1	-14.7%	?	nt	16.8%	2.3%	0.0%
CC(=O)N1CCc2c(sc(NC(=O)CS(=O)(=O)c3ccc(F)cc3)c2C(N)=O)C1	-0.5%	8.2%	28.8	-8.0%	-21.7%	-7.8%
Cc1cc(N2CCC(C(=O)Nc3ccc(F)cc3F)CC2)n2nc(C)c(-c3ccc(Cl)cc3)c2n1	?	?	nt	2.4%	-1.9%	-1.2%
CC1CCCC(NC(=O)c2cccc(S(=O)(=O)N3CCN(c4ccccc4)CC3)c2)C1C (stereo unspecified)	18.4µM*	13µM*	11.8	-32.9%	0.3%	nt
Cc1ccc(S(=O)(=O)N2CCOCC2)cc1C(=O)OCC(=O)N1CCc2ccccc2C1	?	23.1µM*	16.7	-8.3%	7.9%	-2.2%
COc1ccc2oc(=O)c(C(=O)NCCc3c(C)[nH]c4c(C)cccc34)cc2c1	nt	nt	nt	1.7%	-4.5%	8.4%
COC(=O)Nc1ccc(S(=O)(=O)N2CCCCC2)cc1	?	-11.2%	25.2	17.7%	-13.4%	-1.3%
O=C(Cc1c(Cl)cccc1Cl)Nc1ccc(S(=O)(=O)Nc2ncccn2)cc1	18.7%	-21.2%	7.7	-0.7%	3.6%	3.6%
Cc1ccc(CSc2nc(=O)c3c(C)cc(C)nc3n2C2CC2)cc1	20.6µM*	20.6µM*	nt	?	-37.1%	2.7%
CSCC[C@H](NC(=O)c1ccc(NC[C@@H](N)CS)cc1-c1ccccc1)C(=O)O	nt	nt	nt	nt	nt	23.3%
COc1ccc(NC(=O)CN2C(=O)C(c3ccccc3)=NC23CCCCCC3)cc1	?	?	-55.9*	5.0%	-2.4%	0.6%
COc1ccc(CC(N)c2csc(NC(=O)c3ccc(OC)cc3)n2)cc1 (stereo unspecified)	16.4µM*	20.6µM*	?	?	-29.9%	nt
CC(=O)Nc1cc(-c2cccc(F)c2)cn2c(-c3ccc(F)cc3)cnc12	?	23.1µM*	6.5	9.6%	-19.7%	nt
O=C(NCC(c1cccnc1)N1CCN(Cc2ccccc2)CC1)C(=O)Nc1cccc(F)c1 (stereo unspecified)	25.9µM*	23.1µM*	nt	1.0%	-35.9%	3.9%
COc1cccc(NC(=O)COc2ccc3c(c2)CCC3)c1	-0.3%	2.9%	-0.4	-1.1%	-5.5%	1.2%
SMILES	TDP1 cell CPT	TDP1 cell noCPT	IL1B secr inh	TGFb SMAD3 inh	HepG2 tox	TDP1 inh
COc1ccc(NC(=O)Cn2c(=O)n(Cc3nc(-c4ccccc4)no3)c(=O)c3cc4c(cc32)OCO4)c(OC)c1	-20.3%	-5.3%	nt	-5.8%	7.3%	-2.8%
COc1cc(/C=C2\CC/C(=C\c3cc(OC)c(OC)c(OC)c3)C2=O)cc(OC)c1OC	?	10.3µM*	-59.9*	?	8.5%	5.6%
COC(=O)c1ccc(Cn2nc(C)c(Cl)c2C)o1	-10.3%	-0.1%	4.9	-0.2%	17.1%	1.5%
NNC(=S)Nc1ccccc1Cl	?	7.31µM*	25.5	-0.5%	-9.9%	2.7%
CCCCNC(=O)COn1nnc2ccc(S(=O)(=O)N3CCOCC3)cc21	1.7%	-19.4%	12.0	?	10.4%	nt
Cc1ccc(-n2c(SCc3ccc([N+](=O)[O-])cc3)nc3ccccc3c2=O)cc1	?	?	5.5	8.2%	-1.9%	6.4%
COc1cc(CCNC(=O)c2ccc3c(c2)c(C)c(C)n3Cc2cccc(C)c2)cc(OC)c1OC	7.31µM*	5.17µM*	nt	-29.6%	-11.9%	7.9%
CN(C)C(=O)CCc1ccc2c3c([nH]c2c1)[C@]1(CCc2ccccc2)[C@@H](C(=O)N2CCCCC2)C[C@H](CC(=O)NCc2cccc(C(F)(F)F)c2)C(=O)N1CC3	?	20.6µM*	-71.0*	?	-13.1%	2.9%[56.1 µM]
c1ccc(Oc2nc(N3CCOCC3)nc(N3CCOCC3)n2)cc1	?	-22.4%	-11.0	-5.0%	-5.1%	0.0%
COc1ccc(CN2CCN(C(=O)c3ccc(S(=O)(=O)NCc4ccco4)cc3)CC2)cc1	?	18.4µM*	-1.0	-0.8%	-39.2%	2.6%
CCOC(=O)COc1c(OC)cc(Cl)cc1C1Nc2ccccc2C(=O)N1c1cccc(C)c1 (stereo unspecified)	?	25.9µM*	-11.1	-21.6%	-57.9%	2.0%
CCOC(=O)c1[nH]c(C)c(C(=O)Nc2ccc(C)c(C)c2)c1C	?	?	-5.0	-10.7%	-16.5%	6.1%
CC1(C)N=C(N)N=C(N)N1c1cccc(CN)c1	-24.7%	?	-1.9	-2.1%	10.0%	1.2%
